Assay results: the supplement of paper PMC13380429

What follows are molecules tested on Vero E6 infected with SARS-CoV-2 (assay: SARS-CoV-2 infection rate relative to infected DMSO; higher = more infection, active = 60 or less). Conditions: 24 h.

Q: O=C1c2ccccc2-n2c1nc1ccccc1c2=O [tryptanthrin] (10 µM) was tested. Which SARS-CoV-2 infection rate did it give?
A: The SARS-CoV-2 infection rate was 96% (inactive).

Q: How did the SARS-CoV-2 infection rate turn out when Cn1c(=O)n(-c2ccc(C(C)(C)C#N)cc2)c2c3cc(-c4cnc5ccccc5c4)ccc3ncc21 (10 µM) was run?
A: The SARS-CoV-2 infection rate was 98% (inactive).

Q: Which SARS-CoV-2 infection rate does the source give for N#Cc1cc(NC(=O)C(=O)O)c(Cl)c(NC(=O)C(=O)O)c1 [lodoxamide] (10 µM) here?
A: Its SARS-CoV-2 infection rate is 110% (inactive).

Q: With COc1ccc(C(=O)c2c(C)n(CCN3CCOCC3)c3ccccc23)cc1 [pravadoline] (10 µM) as the molecule, how does the SARS-CoV-2 infection rate read?
A: Its SARS-CoV-2 infection rate is 106% (inactive).

Q: COc1ccc(-c2cc(=O)c3c(O)cc(O[C@@H]4O[C@H](CO[C@@H]5O[C@@H](C)[C@H](O)[C@@H](O)[C@H]5O)[C@@H](O)[C@H](O)[C@H]4O)cc3o2)cc1O [diosmin] (10 µM) was tested. Which SARS-CoV-2 infection rate did it give?
A: Its SARS-CoV-2 infection rate is 106% (inactive).

Q: With CC(=O)OCC(=O)[C@@]1(O)CC[C@H]2[C@@H]3CCC4=CC(=O)CC[C@]4(C)[C@H]3C(=O)C[C@@]21C [cortisone-acetate] (10 µM) as the molecule, how does the SARS-CoV-2 infection rate read?
A: The SARS-CoV-2 infection rate was 87.5% (inactive).

Q: For COc1cc2c(cc1O)CC[C@@H]1[C@@H]2CC[C@]2(C)[C@@H](O)CC[C@@H]12 [2-methoxyestradiol] (0.833333 µM), which SARS-CoV-2 infection rate is on record?
A: The SARS-CoV-2 infection rate was 102% (inactive).

Q: With CC[C@@H](Nc1c(Nc2cccc(C(=O)N(C)C)c2O)c(=O)c1=O)c1ccc(C)o1 [navarixin] (10 µM) as the molecule, how does the SARS-CoV-2 infection rate read?
A: Its SARS-CoV-2 infection rate is 110% (inactive).

Q: Which SARS-CoV-2 infection rate does the source give for c1ccc(CN(CC2=NCCN2)c2ccccc2)cc1 [antazoline] (10 µM) here?
A: The SARS-CoV-2 infection rate was 112% (inactive).

Q: For CC1(C)O[C@@H]2C[C@H]3[C@@H]4CCC5=CC(=O)CC[C@]5(C)[C@@]4(F)[C@@H](O)C[C@]3(C)[C@]2(C(=O)CCl)O1 [halcinonide] (10 µM), which SARS-CoV-2 infection rate is on record?
A: Its SARS-CoV-2 infection rate is 106% (inactive).

Q: COC1CCN(C(=O)c2cc(Cc3n[nH]c(=O)c4ccccc34)ccc2F)CC1 (10 µM) was tested. Which SARS-CoV-2 infection rate did it give?
A: Its SARS-CoV-2 infection rate is 103% (inactive).

Q: For CC12CC3CC(C)(C1)CC(N)(C3)C2 [memantine] (10 µM), which SARS-CoV-2 infection rate is on record?
A: Its SARS-CoV-2 infection rate is 110% (inactive).

Q: For Fc1ccc(-n2cc(CCCCN3CCC4(CC3)OCc3ccccc34)c3ccccc32)cc1 [siramesine] (0.833333 µM), which SARS-CoV-2 infection rate is on record?
A: Its SARS-CoV-2 infection rate is 94.5% (inactive).

Q: CN=c1nc(-c2ccccc2)n(-c2ccccc2)s1 (10 µM) was tested. Which SARS-CoV-2 infection rate did it give?
A: The SARS-CoV-2 infection rate was 97.5% (inactive).

Q: For CC(C)c1nc(N(C)S(C)(=O)=O)nc(-c2ccc(F)cc2)c1/C=C/[C@@H](O)C[C@@H](O)CC(=O)O [rosuvastatin] (0.833333 µM), which SARS-CoV-2 infection rate is on record?
A: Its SARS-CoV-2 infection rate is 99% (inactive).

Q: For CCc1ccc(/C=C/C(=O)Nc2ccc(C(C)=O)cc2)o1 [heclin] (10 µM), which SARS-CoV-2 infection rate is on record?
A: The SARS-CoV-2 infection rate was 77% (inactive).

Q: CC(=O)N[C@@H](Cc1ccc(O)cc1)C(=O)O [N-acetyl-tyrosine] (10 µM) was tested. Which SARS-CoV-2 infection rate did it give?
A: The SARS-CoV-2 infection rate was 114% (inactive).

Q: For O=C(CCCCCCC(=O)Nc1ccccc1)NO [vorinostat] (0.833333 µM), which SARS-CoV-2 infection rate is on record?
A: The SARS-CoV-2 infection rate was 118% (inactive).

Q: Which SARS-CoV-2 infection rate does the source give for O=c1[nH]c2cc(C(F)(F)F)c(N3CCOCC3)cc2n(CP(=O)(O)O)c1=O (10 µM) here?
A: The SARS-CoV-2 infection rate was 99% (inactive).

Q: CCOc1ccccc1C(=O)O [2-ethoxybenzoic-acid] (10 µM) was tested. Which SARS-CoV-2 infection rate did it give?
A: Its SARS-CoV-2 infection rate is 115% (inactive).

Q: Which SARS-CoV-2 infection rate does the source give for CO[C@H]1CC=C2CCN3CCC4=C(CC(=O)OC4)[C@]23C1 (10 µM) here?
A: The SARS-CoV-2 infection rate was 106% (inactive).

Q: How did the SARS-CoV-2 infection rate turn out when Oc1ncnc2[nH]ncc12 [allopurinol] (10 µM) was run?
A: The SARS-CoV-2 infection rate was 108% (inactive).

Q: With Nc1ccccc1NC(=O)c1ccc(CNc2nccc(-c3cccnc3)n2)cc1 [mocetinostat] (0.833333 µM) as the molecule, how does the SARS-CoV-2 infection rate read?
A: The SARS-CoV-2 infection rate was 104% (inactive).

Q: With CCOc1cc(N)c(Cl)cc1C(=O)NCC1CN(Cc2ccc(F)cc2)CCO1 (centres undefined) [mosapride] (10 µM) as the molecule, how does the SARS-CoV-2 infection rate read?
A: Its SARS-CoV-2 infection rate is 89.5% (inactive).

Q: How did the SARS-CoV-2 infection rate turn out when CN1C(C(=O)Nc2ccccn2)=C(O)c2sccc2S1(=O)=O [tenoxicam] (10 µM) was run?
A: The SARS-CoV-2 infection rate was 108% (inactive).

Q: For CCCCCCCCCCCCCCCCCCN(CCCCCCCCCCCCCCCCCC)CCCN(CCO)CCO [avridine] (10 µM), which SARS-CoV-2 infection rate is on record?
A: The SARS-CoV-2 infection rate was 102% (inactive).

Q: How did the SARS-CoV-2 infection rate turn out when Cc1cc2c(N3CCCC3)nc(N3CCCC3)nc2n1C (10 µM) was run?
A: The SARS-CoV-2 infection rate was 75% (inactive).

Q: CCCOC(=O)c1ccccc1 [propyl-benzoate] (10 µM) was tested. Which SARS-CoV-2 infection rate did it give?
A: Its SARS-CoV-2 infection rate is 90% (inactive).

Q: Which SARS-CoV-2 infection rate does the source give for Oc1cc2c(cc1O)C(c1ccccc1)CNCC2 (centres undefined) (10 µM) here?
A: The SARS-CoV-2 infection rate was 116% (inactive).

Q: With CCCCCCCCCCCCC[N+](C)(C)Cc1ccccc1 [benzalkonium] (10 µM) as the molecule, how does the SARS-CoV-2 infection rate read?
A: The SARS-CoV-2 infection rate was 105% (inactive).

Q: How did the SARS-CoV-2 infection rate turn out when CC[C@@H](CO)NCCN[C@@H](CC)CO [ethambutol] (10 µM) was run?
A: The SARS-CoV-2 infection rate was 109% (inactive).

Q: Which SARS-CoV-2 infection rate does the source give for CCC(=O)NC[C@@H]1C[C@H]1c1cccc2c1CCO2 [tasimelteon] (10 µM) here?
A: The SARS-CoV-2 infection rate was 98.5% (inactive).

Q: How did the SARS-CoV-2 infection rate turn out when C[C@@H]1NC(C)(C)CO[C@@]1(O)c1cccc(Cl)c1 [radafaxine] (10 µM) was run?
A: Its SARS-CoV-2 infection rate is 110% (inactive).

Q: With COc1ccc2nc3cc(Cl)ccc3c(Nc3cc(CN4CCCC4)c(O)c(CN4CCCC4)c3)c2n1 [pyronaridine] (0.833333 µM) as the molecule, how does the SARS-CoV-2 infection rate read?
A: The SARS-CoV-2 infection rate was 100% (inactive).

Q: Cc1cccc(C)c1NC(=O)CC12CCCN1CCC2 [pilsicainide] (10 µM) was tested. Which SARS-CoV-2 infection rate did it give?
A: The SARS-CoV-2 infection rate was 115% (inactive).

Q: CC1C=CC=CCCC=CC=CC=CC=CC(OC2OC(C)C(O)C(N)C2O)CC2OC(O)(CC(O)C(O)CCC(O)CC(O)CC(O)CC(=O)OC(C)C(C)C1O)CC(O)C2C(=O)O (centres undefined) [nystatin] (10 µM) was tested. Which SARS-CoV-2 infection rate did it give?
A: The SARS-CoV-2 infection rate was 116% (inactive).

Q: With N=C1CCCN1Cc1[nH]c(=O)[nH]c(=O)c1Cl [tipiracil] (10 µM) as the molecule, how does the SARS-CoV-2 infection rate read?
A: The SARS-CoV-2 infection rate was 106% (inactive).

Q: Which SARS-CoV-2 infection rate does the source give for Cc1c(NC(=O)N2CCOCC2)ccc2c1c1ccccc1n2C(C)C (10 µM) here?
A: Its SARS-CoV-2 infection rate is 106% (inactive).

Q: c1ccc(-c2nn3c(c2-c2ccnc4cc(OCCN5CCOCC5)ccc24)CCC3)nc1 (10 µM) was tested. Which SARS-CoV-2 infection rate did it give?
A: Its SARS-CoV-2 infection rate is 80% (inactive).
